Hit rate of the full screen: of about 39,000 compounds, about 1,500 (3.8%) were called active. This is one part of a sample in which actives are shown more often than they occur.

These results are taken from the antibiotic and cytotoxicity screens of Wong et al. (2023).

The assay deals with HSkMC (human skeletal muscle cells). The assay is described as follows: cytotoxicity call (relative viability < 0.9). The note with it: 10 µM.
With `Cl.Clc1ccc2c(c1)CCc1cccnc1C2=C1CCNCC1`, the cytotoxicity call was “inactive”.

As for `Cl.Nc1c2c(nc3ccccc13)CCCC2`, the cytotoxicity call is “inactive”.

For `C[C@H](CO)N1C[C@H](C)[C@@H](CN(C)Cc2ccncc2)OCCCC[C@H](C)Oc2ccc(NC(=O)Nc3ccc(C(F)(F)F)cc3)cc2C1=O`, the cytotoxicity call was “inactive”.

In the case of `C[C@H](CO)N1C[C@H](C)[C@H](CN(C)S(C)(=O)=O)Oc2ccc(NS(=O)(=O)c3ccc(F)cc3)cc2CC1=O`, the cytotoxicity call is “inactive”.

Consider `C[C@H](CO)N1C[C@H](C)[C@H](CN(C)S(C)(=O)=O)Oc2ccc(NC(=O)C3CCCCC3)cc2CC1=O`, for which the cytotoxicity call was “inactive”.

For the molecule `C[C@@H]1CN([C@@H](C)CO)C(=O)c2cc(NC(=O)Cn3cnnn3)ccc2O[C@@H]1CN(C)Cc1ccc(Cl)c(Cl)c1`, the cytotoxicity call was “inactive”.

Regarding `C[C@H]1CCCCO[C@H](CN(C)Cc2ccccc2)[C@@H](C)CN([C@@H](C)CO)C(=O)c2cc(NC(=O)Nc3ccc(C(F)(F)F)cc3)ccc2O1`, the cytotoxicity call is “active”.

For the molecule `COc1cc(C2c3cc4c(cc3C(OC3OC5COC(C)OC5C(O)C3O)C3COC(=O)C23)OCO4)cc(OC)c1O` (configuration not stated), the cytotoxicity call was “inactive”.

Take `Cc1noc(C)c1S(=O)(=O)N(C)C[C@@H]1OCCCC[C@@H](C)Oc2ccc(NC(=O)Nc3ccccc3)cc2C(=O)N([C@H](C)CO)C[C@H]1C`: the cytotoxicity call was “inactive”.

Regarding `CC(C)NC(=O)N(C)C[C@H]1Oc2ccc(NC(=O)NC3CCCCC3)cc2CC(=O)N([C@@H](C)CO)C[C@H]1C`, the cytotoxicity call is “inactive”.

`C[C@@H]1CN([C@H](C)CO)C(=O)Cc2cc(NS(C)(=O)=O)ccc2O[C@H]1CN(C)S(=O)(=O)c1ccc(F)cc1`: the cytotoxicity call was “inactive”.

With `COC1CC(OC2C(C)=CCC3CC(CC4(CCC(C)C(C5CCCCC5)O4)O3)OC(=O)C3C=C(C)C(=NO)C4OCC(=CC=CC2C)C34O)OC(C)C1O` (configuration not stated), the cytotoxicity call was “active”.

`COc1ccc2c3c([nH]c2c1)[C@H](CO)N(C[C@]13CN(C1)S(=O)(=O)C)C(=O)C1CCOCC1`: the cytotoxicity call was “inactive”.

With `C[C@@H]1CCCCO[C@@H](CN(C)Cc2ccc(C(F)(F)F)cc2)[C@@H](C)CN([C@@H](C)CO)C(=O)c2cc(NS(=O)(=O)c3ccc(Cl)cc3)ccc2O1`, the cytotoxicity call was “inactive”.

In the case of `C[C@@H]1CN([C@@H](C)CO)C(=O)c2cc(NC(=O)Nc3ccccc3)ccc2O[C@H]1CN(C)S(C)(=O)=O`, the cytotoxicity call is “inactive”.

`Cc1ccc(S(=O)(=O)N(C)C[C@H]2Oc3ccc(NC(=O)C4CC4)cc3CC(=O)N([C@@H](C)CO)C[C@H]2C)cc1`: the cytotoxicity call is “inactive”.

As for `C=C1CCC=C(C)CCC2C1CC2(C)C.O` (single isomer, unassigned; (-)) [(-)E-CARYOPHYLLENE hydrate ], the cytotoxicity call is “inactive”.

Consider `C[C@H]1CN([C@@H](C)CO)C(=O)c2cccc(NC(=O)Nc3ccc(C(F)(F)F)cc3)c2O[C@H]1CN(C)Cc1ccc(Cl)c(Cl)c1`, for which the cytotoxicity call was “active”.

Consider `C[C@@H]1CN([C@@H](C)CO)C(=O)Cc2cc(NS(=O)(=O)c3ccccc3)ccc2O[C@H]1CN(C)Cc1ccc(-c2ccccc2)cc1`, for which the cytotoxicity call was “inactive”.

Regarding `Nc1cnc2ncc(N)cc2c1`, the cytotoxicity call was “inactive”.

`COC1=C2C[C@@H](C)C[C@H](OC)[C@H](O)[C@@H](C)/C=C(\C)[C@H](OC(N)=O)[C@@H](OC)/C=C\C=C(/C)C(=O)NC(=CC1=O)C2=O`: the cytotoxicity call is “inactive”.

Regarding `C[C@H](CO)N1C[C@H](C)[C@@H](CN(C)Cc2ccccc2C(F)(F)F)OCc2ccccc2-c2c(n(C)c3ccccc23)C1=O`, the cytotoxicity call is “active”.

Turning to `C[C@@H]1CN([C@@H](C)CO)C(=O)Cc2cc(NC(=O)Nc3ccccc3)ccc2O[C@H]1CN(C)Cc1ccc(Oc2ccccc2)cc1`, the cytotoxicity call is “inactive”.

Take `Cc1noc(C)c1S(=O)(=O)Nc1ccc2c(c1)C(=O)N([C@@H](C)CO)C[C@@H](C)[C@@H](CN(C)S(=O)(=O)c1cn(C)cn1)O2`: the cytotoxicity call is “inactive”.

For the molecule `C[C@H]1CN([C@@H](C)CO)C(=O)c2cccc(NC(=O)Nc3ccccc3)c2O[C@@H]1CN(C)Cc1ccc(Oc2ccccc2)cc1`, the cytotoxicity call is “active”.

Take `COc1ccc(NC(=O)Nc2ccc3c(c2)C(=O)N([C@@H](C)CO)C[C@H](C)[C@@H](CN(C)S(=O)(=O)c2c(C)noc2C)OCCCC[C@@H](C)O3)cc1`: the cytotoxicity call is “inactive”.

Take `C[C@@H]1CN([C@@H](C)CO)C(=O)c2cc(NC(=O)c3ccccc3)ccc2O[C@@H](C)CCCCO[C@H]1CN(C)C(=O)c1ccccc1`: the cytotoxicity call is “inactive”.

As for `COc1ccc(NC(=O)Nc2cccc3c2O[C@H](CN(C)Cc2ccc(-c4ccccc4)cc2)[C@@H](C)CN([C@@H](C)CO)C3=O)cc1`, the cytotoxicity call was “active”.

In the case of `COCCCNc1ncnc(N)c1[N+](=O)[O-]`, the cytotoxicity call is “inactive”.

As to `O=C(C[C@@H]1CC[C@@H]2[C@H](COC[C@H](O)CN2S(=O)(=O)c2ccccc2F)O1)N1CCC(Cc2ccccc2)CC1`, the cytotoxicity call is “inactive”.

`C[C@@H]1CCCCO[C@H](CN(C)C(=O)Cc2ccccc2)[C@@H](C)CN([C@H](C)CO)C(=O)c2cc(NC(=O)Nc3ccc(C(F)(F)F)cc3)ccc2O1`: the cytotoxicity call was “inactive”.

Regarding `C[C@@H]1CCCCO[C@H](CN(C)Cc2ccc3c(c2)OCO3)[C@H](C)CN([C@H](C)CO)C(=O)c2cc(NC(=O)Nc3ccc(C(F)(F)F)cc3)ccc2O1`, the cytotoxicity call is “active”.

As to `CSc1ccc2c(c1)N(CCC1CCCCN1C)c1ccccc1S2.Cl` (configuration not stated), the cytotoxicity call is “inactive”.

As to `C[C@H](CO)N1C[C@H](C)[C@@H](CN(C)C(=O)Nc2ccc(C(F)(F)F)cc2)OCc2cn(nn2)CCCC1=O`, the cytotoxicity call was “inactive”.

Turning to `C[C@H](CO)N1C[C@H](C)[C@H](CN(C)C(=O)Nc2cccc3ccccc23)Oc2ccc(NS(=O)(=O)c3ccc(F)cc3)cc2C1=O`, the cytotoxicity call is “inactive”.

With `COc1ccc([Si](C)(C)[C@H]2[C@H](CC(=O)N(CCO)Cc3ccccc3)O[C@@]3(C(=O)N(C)c4c(Br)cc(C)cc43)[C@@H]2C)cc1`, the cytotoxicity call was “inactive”.

Turning to `C[C@@H]1CCCCO[C@@H](CN(C)C(=O)Nc2cccc3ccccc23)[C@H](C)CN([C@H](C)CO)C(=O)c2cc(NS(=O)(=O)c3ccc(F)cc3)ccc2O1`, the cytotoxicity call was “active”.

With `O=C(N[C@H]1CC=CC[C@H](CC(=O)N(CCO)Cc2ccccc2)C(=O)N[C@H](Cc2ccccc2)COC1=O)OCC1c2ccccc2-c2ccccc21`, the cytotoxicity call was “inactive”.

Take `C=CCC[C@@H](Cc1ccc(F)cc1)C(=O)OC[C@@H](Cc1c[nH]c2ccccc12)NC(=O)[C@H](CC=C)CC(=O)N[C@@H](CO)Cc1ccccc1`: the cytotoxicity call was “inactive”.

Take `O=C(C[C@@H]1CC[C@@H]2[C@H](COC[C@@H](O)CN2S(=O)(=O)c2ccc(F)cc2)O1)NCc1ccc(Cl)c(Cl)c1`: the cytotoxicity call is “inactive”.

Turning to `C[C@@H]1CN([C@@H](C)CO)C(=O)c2cccc(NS(=O)(=O)c3cccs3)c2O[C@H]1CN(C)C(=O)Nc1cccc2ccccc12`, the cytotoxicity call is “inactive”.

As to `CC(C)NC(=O)N(C)C[C@@H]1OCCCC[C@H](C)Oc2ccc(NC(=O)Nc3ccc(F)cc3)cc2C(=O)N([C@H](C)CO)C[C@@H]1C`, the cytotoxicity call is “inactive”.

With `Cc1ccc(S(=O)(=O)Nc2ccc3c(c2)C(=O)N([C@H](C)CO)C[C@H](C)[C@H](CN(C)S(C)(=O)=O)OCCCC[C@@H](C)O3)cc1`, the cytotoxicity call is “inactive”.

With `C[C@@H]1CCCCO[C@@H](CN(C)Cc2ccc(C(F)(F)F)cc2)[C@H](C)CN([C@H](C)CO)C(=O)c2cc(NC(=O)Nc3ccc4c(c3)OCO4)ccc2O1`, the cytotoxicity call was “active”.

`COc1cc(C(=O)OCCN2CCN(CCOC(=O)c3cc(OC)c(OC)c(OC)c3)CC2)cc(OC)c1OC`: the cytotoxicity call was “inactive”.

Regarding `Cc1ccc(S(=O)(=O)Nc2ccc3c(c2)CC(=O)N([C@@H](C)CO)C[C@H](C)[C@H](CN(C)Cc2ccc(Cl)c(Cl)c2)O3)cc1`, the cytotoxicity call is “active”.

On to `COc1ccc(CN(CCN(C)C)c2ncccn2)cc1.Cl`, for which the cytotoxicity call was “inactive”.

As to `C[C@@H]1CCCCO[C@H](CN(C)Cc2ccc(C(F)(F)F)cc2)[C@H](C)CN([C@H](C)CO)C(=O)c2cc(NS(=O)(=O)c3cccs3)ccc2O1`, the cytotoxicity call was “inactive”.

For `CC(C)C#Cc1cnc2c(c1)C(=O)N([C@@H](C)CO)C[C@H](C)[C@@H](CN(C)C(=O)c1ccc3c(c1)OCO3)O2`, the cytotoxicity call was “inactive”.

With `C[C@@H]1CN([C@@H](C)CO)C(=O)c2cccc(N(C)C)c2O[C@H]1CN(C)S(=O)(=O)c1ccc(Cl)cc1`, the cytotoxicity call is “inactive”.

As for `Cc1noc(C)c1NC(=O)N(C)C[C@H]1Oc2c(NC(=O)NC(C)C)cccc2C(=O)N([C@@H](C)CO)C[C@H]1C`, the cytotoxicity call is “inactive”.

For `C[C@@H]1CN([C@@H](C)CO)C(=O)Cc2cc(NS(=O)(=O)c3ccccc3)ccc2O[C@@H]1CN(C)Cc1ccncc1`, the cytotoxicity call is “inactive”.

As to `CCCNC(=O)N[C@@H]1C=C[C@@H](CC(=O)N2CCN(C)CC2)O[C@@H]1CO`, the cytotoxicity call is “inactive”.

In the case of `COc1ccc(S(=O)(=O)N(C)C[C@@H]2OCc3cn(nn3)CCCC(=O)N([C@H](C)CO)C[C@@H]2C)cc1`, the cytotoxicity call is “inactive”.

As for `C[C@H](CO)N1C[C@H](C)[C@H](CN(C)Cc2ccc(-c3ccccc3)cc2)Oc2ccc(NS(=O)(=O)c3ccccc3)cc2C1=O`, the cytotoxicity call was “inactive”.

On to `Cc1cc2nc3ccc(N(C)C)cc3[s+]c2cc1N.[Cl-]`, for which the cytotoxicity call is “active”.

On to `C[C@@H]1CN([C@H](C)CO)C(=O)c2cc(C#CCN(C)C)cnc2O[C@@H]1CN(C)Cc1ccc2c(c1)OCO2`, for which the cytotoxicity call was “inactive”.

In the case of `COc1ccc2[nH]cc(CCNC(C)=O)c2c1`, the cytotoxicity call is “inactive”.

Regarding `C[C@H](CO)N1C[C@H](C)[C@@H](CN(C)Cc2ccncc2)Oc2c(NC(=O)C3CCOCC3)cccc2C1=O`, the cytotoxicity call is “inactive”.

Consider `C[C@@H]1CN([C@H](C)CO)C(=O)c2cccc(NC(=O)Nc3cccc4ccccc34)c2O[C@H]1CN(C)C(=O)Nc1ccccc1`, for which the cytotoxicity call was “inactive”.

In the case of `C[C@@H]1CCCCO[C@H](CN(C)C(=O)Cc2ccccc2)[C@H](C)CN([C@@H](C)CO)C(=O)c2cc(NC(=O)Cc3ccccc3)ccc2O1`, the cytotoxicity call was “inactive”.

Take `Cc1noc(C)c1NC(=O)Nc1ccc2c(c1)C(=O)N([C@@H](C)CO)C[C@H](C)[C@H](CN(C)C(=O)Nc1ccc(F)cc1)OCCCC[C@H](C)O2`: the cytotoxicity call is “inactive”.

On to `C[C@H]1CN([C@@H](C)CO)C(=O)Cc2cc(NS(=O)(=O)c3ccc(Cl)cc3)ccc2O[C@H]1CN(C)Cc1ccc(-c2ccccc2)cc1`, for which the cytotoxicity call is “active”.

As to `COc1cccc(S(=O)(=O)N(C)C[C@H]2Oc3ncc(Br)cc3C(=O)N([C@H](C)CO)C[C@H]2C)c1`, the cytotoxicity call was “inactive”.

Take `COc1ccc(NC(=O)N(C)C[C@H]2OCCCC[C@H](C)Oc3ccc(NS(=O)(=O)c4ccc(C)cc4)cc3C(=O)N([C@@H](C)CO)C[C@H]2C)cc1`: the cytotoxicity call is “inactive”.

In the case of `Cc1ccc(S(=O)(=O)Nc2ccc3c(c2)CC(=O)N([C@@H](C)CO)C[C@H](C)[C@@H](CN(C)Cc2ccc(Cl)c(Cl)c2)O3)cc1`, the cytotoxicity call is “active”.

Turning to `C=CCOC(=O)[C@H]1[C@@H]2C(=O)O[C@@H](c3ccccc3)[C@@H](c3ccccc3)N2[C@@H](c2ccc(OCCOC(=O)[C@H]3C[C@H]4C(=O)NCC(=O)N4[C@H]3c3ccc(O)cc3)cc2)[C@]12C(=O)Nc1ccc(I)cc12`, the cytotoxicity call is “inactive”.
